# Bioassay records from PubChem BioAssay.
# Rows were chosen to be rich in hits. Some 6% of all compounds tested hit in one or more screens of this group.
# Tau fluor counter – counter-screen for tau fibril formation inhibitors | hit rate 0.93% among 280,000 | Potency, µM (series often up to 57.7 µM) | tau K18 P301L Alexa594 fluorescence, heparin fibrillization; note: nearly all actives have a fitted effect of over 55% in size
#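 Human tau K18 P301L (15 uM unlabeled, 0.24 uM Alexa 594-labeled) in 100 mM sodium acetate pH 7 with 20 uM heparin, 6 hr at 37 C. ThT 30 uM added, 1 hr ambient; Alexa 594 FP and total fluorescence read at 555/632 nm.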
# Tau fibril ThT – tau fibrillization inhibition (ThT binding); P10636; recombinant tau K18 P301L, heparin-induced fibrillization, ThT fluorescence; AID 1460; Potency, µM (series often up to 57.4 µM), hits mostly inhibitors; hit rate 2.1% among 270,000; note: nearly all actives have a fitted effect of over 55% in size
#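 ThT emission at 510 nm, taken 1 hr after adding 30 uM dye, quantifies aggregates formed when 20 uM heparin acts on human tau K18 P301L for 6 hr at 37 C.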
# PLK1 PBD inh – inhibitors of human PLK1 polo-box domain binding; P53350; Potency, µM, hits mostly inhibitors; hit rate 2.8% among 360,000; AID 720504; Plk1 PBD binding of FITC phosphopeptide, fluorescence polarization; note: series mostly up to about 57 µM; nearly all actives have a fitted effect of over 65% in size
# Target sequence (P53350 whole entry, looked up, the tested form may be a part): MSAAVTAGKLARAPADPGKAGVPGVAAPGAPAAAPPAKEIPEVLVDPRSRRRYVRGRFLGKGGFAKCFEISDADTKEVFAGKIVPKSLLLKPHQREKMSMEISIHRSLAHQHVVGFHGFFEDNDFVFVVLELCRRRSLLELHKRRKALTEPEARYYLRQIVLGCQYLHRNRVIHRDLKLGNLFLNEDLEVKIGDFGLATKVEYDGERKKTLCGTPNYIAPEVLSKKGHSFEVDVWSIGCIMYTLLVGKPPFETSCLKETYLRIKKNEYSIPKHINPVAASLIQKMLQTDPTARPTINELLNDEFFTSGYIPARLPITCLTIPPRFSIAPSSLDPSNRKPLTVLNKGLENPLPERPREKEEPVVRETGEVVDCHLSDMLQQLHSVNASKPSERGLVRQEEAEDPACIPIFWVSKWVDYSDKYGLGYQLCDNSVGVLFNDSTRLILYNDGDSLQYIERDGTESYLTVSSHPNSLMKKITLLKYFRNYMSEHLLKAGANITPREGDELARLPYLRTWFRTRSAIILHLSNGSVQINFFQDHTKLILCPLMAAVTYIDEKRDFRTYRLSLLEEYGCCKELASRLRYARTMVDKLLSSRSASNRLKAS
# Tau fibril FP – blocks human tau fibril formation measured by polarization; Potency, µM (top dose mostly 57.7 µM), most hits filed as inhibitors; K18 P301L tau heparin fibrillization, Alexa594 FP, 6 h; hit rate 0.39% among 280,000; note: nearly all actives have a fitted effect of over 55% in size
#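 Human tau K18 […] P301L fragment, 15 uM unlabeled plus 0.24 uM Alexa 594-labeled tau (final), with compound and 20 uM heparin in 100 mM sodium acetate pH 7; 6 hr at 37 C, then Alexa 594 FP read.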
# VDR inhibitor – inhibitors of human vitamin D receptor; P11473; VDR-SRC2-3 peptide fluorescence polarization, 2 h; Potency, µM, most hits filed as inhibitors; hit rate 0.93% among 400,000
#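 The screen uses fluorescence polarization to detect compounds that interfere with recruitment of the SRC2-3 coactivator peptide to VDR; plates are read after 2 h at room temperature.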
# Sfp PPTase inh – Sfp phosphopantetheinyl transferase inhibition | Biochemical Sfp PPTase activity, qHTS | Potency, µM, actives largely listed as inhibitors | hit rate 3.5% among 310,000;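 note: the enzyme is Sfp with the accession as filed and its product quenches rhodamine fluorescence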
#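 Buffer: 50 mM Hepes-Na pH 7.6, 10 mM MgCl2, 0.01% Nonidet P-40, 0.01% BSA. Enzyme 15 nM, pre-exposed to compound 15 min; substrates then added and fluorescence change tracked over 30 min.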
# Numbers stand for hits; . = inactive; ? = inconclusive; / = no result shown; ! = not active in a repeat; [ ] = another dose, or the depositor's remark. Calls come from the whole dose curve; as a rule, active = well fitted curve in the direction sought with a large enough effect; inconclusive = small, poorly fitted or top-dose-only effect, or another doubt; inactive = no such curve, though single readings can be large; an effect the other way counts as inactive or inconclusive.
SMILES,Tau fluor counter,Tau fibril ThT,PLK1 PBD inh,Tau fibril FP,VDR inhibitor,Sfp PPTase inh
COc1ccc(CNC(=O)COC(=O)c2cc(-c3ccco3)nc3ccccc23)cc1,?,?,/,.,/,?
O=C1c2ccccc2C(=O)c2c1ccc(C(=O)N1CCCCC1)c2NCCO,.,.,.,.,.,.
CCCn1c2ccccc2c2cnn(CC(=O)N(Cc3ccccc3)C(C)C)c(=O)c21,.,.,/,.,.,/
CC(C)[C@H]1COCCS(=O)(=O)N1Cc1ccccc1-c1ccccc1,/,/,24µM,/,?,/
O=C(CCc1nc2ccccc2c(=O)[nH]1)OCC(=O)N1CCc2ccccc21,.,?,.,.,.,.
COc1cc(/C=N/Nc2nc3c(c(=O)n(C)c(=O)n3C)n2Cc2ccccc2)ccc1OC(=O)c1ccco1,7.9µM[quencher],?,.,?,.,.
COCCCn1c(=S)[nH]c2sc3c(c2c1=O)CCCS3,.,?,.,.,.,35.5µM
COc1cccc(-c2nc(SCC(=O)NC3CCCC3)c(-c3ccc(F)cc3)[nH]2)c1,12.6µM[quencher],?,/,.,.,/
Cn1c(=O)c2c(SCC(=O)NCc3ccco3)nc(-c3ccccc3)nc2n(C)c1=O,.,.,/,.,.,/
c1csc(CNc2ncnc3ccc(-c4ccoc4)cc23)c1,/,/,/,/,32µM!,.
COc1ccc(CCNC(=O)/C=C/c2ccco2)cc1OC,/,/,.,/,.,45µM
CC(C(=O)Nc1nc(-c2ccc(F)cc2)cs1)N1C(=O)C2CC=CCC2C1=O (stereo not drawn),/,/,.,/,.,/
Cc1cc(SCC(=O)N/N=C/c2ccc(O)c(O)c2)c(C)cc1Br,14.1µM[quencher],?,.,.,.,?
Cc1cccc2c(N=O)c(O)[nH]c12,.,?,3.8µM,.,?,.
Cc1cc(O)c(C=Nc2ccc(Cl)cn2)c(=O)o1,.,?,.,.,.,?
Cc1c(Cl)cccc1NC(=O)CC(c1ccc(F)cc1)N1Cc2ccccc2C1=O (stereo not drawn),.,.,/,.,.,/
COc1cc(/C=C2\SC(=S)N(NS(=O)(=O)c3ccc(C)cc3)C2=O)ccc1O,.,10µM,.,.,.,.
COC(=O)C(CC(=O)c1ccc(Br)cc1)n1nc(C)cc1C (stereo not drawn),/,/,.,/,?,50µM
Cc1cccc(OC(=O)Nc2ccc(C(=O)O)c(O)c2)c1,/,/,.,/,/,/
O=C(c1ccccc1)c1c2c(cc3sc4ccccc4[n+]13)-c1cccc3cccc-2c13,?,6.3µM,?,?,.,?
O=C(O)CC12CSc3[nH]c(=O)sc3C1c1ccccc1OC2=O (stereo not drawn),.,25µM,/,?,/,14µM
CC(=O)c1ccc(NC(=O)CN2C(=O)/C(=C/C(C)=C/c3ccccc3)SC2=S)cc1,?,?,.,?,.,.
Oc1ccc2ccccc2c1/C=N/Nc1ccccc1,11.2µM[quencher],17.8µM,?,?,.,.
C/C=C1\COC(C(=O)NCc2ccccc2)(C(F)(F)F)C=C1C=C1CCCCC1 (stereo not drawn),/,/,.,/,79.4µM!,.
CCCn1c(=N)c(C(=O)NC(C)c2ccccc2)cc2c(=O)n3ccccc3nc21 (stereo not drawn),.,.,/,.,.,/
SMILES,Tau fluor counter,Tau fibril ThT,PLK1 PBD inh,Tau fibril FP,VDR inhibitor,Sfp PPTase inh
CN1CCc2c(sc(/N=C/c3c[nH]c4ccccc34)c2C(N)=O)C1,?,10µM,.,?,.,?
COc1ccc(NC(=O)c2nc3ccccc3s2)cc1,.,?,.,.,.,?
Cc1ccc(C(=O)Nc2ccc(N3CCCC3)cc2)c(C)c1,.,14µM,.,.,.,.
CCc1nnc(NC(=O)c2ccc(S(=O)(=O)N3CCc4ccccc4C3)cc2)s1,.,.,30µM,.,?,.
CCC(CC)CN1C(N(C)C)=NC[C@@H]1CC(C)C,/,/,.,/,.,/
CSC[C@H]1CN(c2ccccc2)C(=O)[C@@H]1CC(=O)Nc1ccccc1,/,/,.,/,/,/
COc1ccc(N2CCC(CNC(=S)Nc3c(C)cc(C)cc3C)C2)cc1 (stereo not drawn),.,?,11.9µM,.,.,?
COC(=O)Cn1c(C(=O)N2CCCC2)cc2c1C[C@H]1CN(C(=O)c3ccccc3)[C@@](Cc3ccc(OC)cc3)(C(=O)OC)[C@@H]21,/,/,.,/,/,/
O=S(=O)(Nc1ccc(-c2ccc(N3CCCCCC3)nn2)cc1)c1ccc(C(F)(F)F)cc1,.,.,/,.,.,/
CCN(CC)C(=O)Cn1cnc2sc(C(=O)NCCCN3CCOCC3)c(C)c2c1=O,/,/,.,/,.,.
CCN(CC(=O)NCc1ccc(Cl)cc1)C(=O)CSCC(=O)Nc1cccc(C)c1,/,/,.,/,.,.
O=c1cc(O)c(-c2ccccc2Cl)c(Cl)[nH]1,.,.,.,.,.,89µM
c1ccc(Nc2c(-c3ccco3)nc3ccccn23)cc1,.,.,.,.,.,.
COCCn1c(=O)c(-c2cn(C)c3ccccc23)nc2cnc(Oc3ccccc3)nc21,/,/,/,/,.,.
CCOC(=O)Nc1ccc(Oc2ccccc2)cc1,.,.,.,.,.,.
COc1ccc(Cl)cc1NC(=O)Cn1c2ncccc2c(=O)n1-c1ccc(C)c(C)c1,.,.,/,.,.,/
O=S(=O)(Nc1ccc(-c2csc(-c3ccccc3)n2)cc1)c1ccc(F)cc1,?,.,.,11µM,.,.
Cc1cc(C)c2[nH]c(=O)c(C(c3nnnn3Cc3ccc4c(c3)OCO4)N3CCCCC3)cc2c1 (stereo not drawn),.,.,.,.,.,.
Cc1c(C(=O)NCc2ccco2)oc2ccc(Br)cc12,/,/,.,/,.,/
N#Cc1cnc2c(-c3ccccc3)c(-c3ccccc3)nn2c1N,?,.,19µM,?,?,.
CC(=O)c1sc(Nc2cccc3ccccc23)nc1C,/,/,.,/,.,/
CC1(C)C=C2C(=NN(c3ccccc3)C(N)=C2C#N)CO1,/,/,?,/,?,44.7µM
CC1CCCC(NC(=O)CCS(=O)(=O)c2cc3c(cc2Cl)NC(=O)CO3)C1C (stereo not drawn),/,/,26.7µM,/,.,.
CC(=O)Nc1cccc(/C(C)=N/NC(=O)c2ccc(O)cc2)c1,.,.,.,.,.,.
COc1cccc(Nc2ncc3ncc(=O)n(CCc4ccccc4)c3n2)c1,/,/,/,/,.,.
COc1ccc2c(c1)c(=O)oc1c(C)c(OCc3ccc(C(=O)O)cc3)ccc12,/,/,30µM,/,.,.
COc1cccc(-c2cc(NC(C)=O)c3ncc(-c4ccc(OC)c(OC)c4)n3c2)c1,/,/,.,/,/,/
COC(=O)c1c(NC(=O)C2CC2)sc2c1CCN(C(C)=O)C2,.,.,.,.,.,14.1µM
CCc1ccc(/C([O-])=C(/C(=S)NCCN2CCOCC2)[n+]2ccccc2)cc1,.,?,?,.,.,44.7µM
COCCn1nnnc1C(c1ccc(C)cc1)N1CCN(Cc2ccc3c(c2)OCO3)CC1 (stereo not drawn),.,.,23.8µM,.,.,.
